Measurements as given in PubChem BioAssay (NCATS).
Results filed as inconclusive are left out. Activity calls are given as the source filed them. The call rests on the fitted dose curve; in most records, active means well fitted curve in the direction sought with a large enough effect; inconclusive means small, poorly fitted or top-dose-only effect, or another doubt; inactive means no such curve, though single readings can be large; an effect the other way counts as inactive or inconclusive.

Experiments:
[1] = Primary fluorescence-based thiol-reactive (MSTI) qHTS assay for identification of artifact compounds. (AID 1845221); further: nearly all actives have a fitted effect of over 65% in size; further: potency means the concentration at half of the fitted maximal effect
Procedure, shortened: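 First, 4 uM MSTI in 2% DMSO/PBS pH 7.4 was dispensed; next, compounds were added; then plates sat 1 h at room temperature without light. Finally, emission at 598 nm was recorded.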

[2] = test system: Nanoluciferase (engineered Oplophorus gracilirostris luciferase); assay: Primary Nanoluciferase (NLuc) qHTS assay for identification of artifact compounds. (AID 1845222);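 further: NLuc secreted into diluted conditioned medium of S16 cells; 0% = DMSO and -100% = no enzyme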
Procedure, shortened: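 Using secreted nanoluciferase in S16 culture medium (0.22 um filtered, 1:55 dilution), compounds were preincubated 15 min at RT. Signal was generated with Nano-Glo reagent (1:100) over 5 min.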

[3] = Primary redox qHTS assay for identification of artifact compounds. (AID 1845223)
Procedure, shortened: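 Redox-cycling detection via DTT (250 uM final) oxidation coupled to Amplex Red (25 uM)/HRP (250 mU/mL) in HBSS. 15 min preincubation plus 30 min after DTT, room temperature. Ex/Em 525/598 nm; 4-parameter Hill fit against DMSO and 10 uM DA3003.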

[4] = Quantitative High-Throughput drug screen in 47 multiple myeloma cell lines against the NCATS MIPE library collection: AMO1_DSMZ cell viability assay (AID 1918927; further: nearly all actives have a fitted effect of over 30% in size; further: potency means the concentration at half of the fitted maximal effect)
Procedure, shortened: (§1)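 Steps: seed 500 cells per well; pin-transfer MIPE 4.0 library; incubate 48 h at 37C, 5% CO2, humidified; add CellTiter-Glo, 5 min room temperature; read luminescence.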

[5] = Quantitative High-Throughput drug screen in 47 multiple myeloma cell lines against the NCATS MIPE library collection: ARD_JJKsccE7 cell viability assay (AID 1918929; further: potency means the concentration at half of the fitted maximal effect;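 on viability: 100% = DMSO-only wells and 0% = media-only wells without cells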)
Procedure, shortened: as §1

[6] = Quantitative High-Throughput drug screen in 47 multiple myeloma cell lines against the NCATS MIPE library collection: JIM1_ECACC cell viability assay (AID 1918964; further: potency means the concentration at half of the fitted maximal effect)
Procedure, shortened: as §1

[7] = Quantitative High-Throughput drug screen in 47 multiple myeloma cell lines against the NCATS MIPE library collection: JJN3_DSMZ cell viability assay (AID 1918966; further: nearly all actives have a fitted effect of over 50% in size; further: potency means the concentration at half of the fitted maximal effect)
Procedure, shortened: as §1

[8] = Quantitative High-Throughput drug screen in 47 multiple myeloma cell lines against the NCATS MIPE library collection: H1112_PLB cell viability assay (AID 1918967; further: nearly all actives have a fitted effect of over 30% in size; further: potency means the concentration at half of the fitted maximal effect)
Procedure, shortened: as §1

[9] = Quantitative High-Throughput drug screen in 47 multiple myeloma cell lines against the NCATS MIPE library collection: EJM_DSMZ cell viability assay (AID 1918926; further: nearly all actives have a fitted effect of over 30% in size; further: potency means the concentration at half of the fitted maximal effect)
Procedure, shortened: as §1

[10] = Quantitative High-Throughput drug screen in 47 multiple myeloma cell lines against the NCATS MIPE library collection: ARP1_JJKsccF8 cell viability assay (AID 1918928; further: nearly all actives have a fitted effect of over 40% in size; further: potency means the concentration at half of the fitted maximal effect)
Procedure, shortened: (§2)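 Viability screen: myeloma cells (500/well) incubated 48 h at 37 °C, humidified 5% CO2, with pinned library compounds; CellTiter-Glo added, luminescence read; DMSO wells set 100%, medium-only wells 0%.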

[11] = Quantitative High-Throughput drug screen in 47 multiple myeloma cell lines against the NCATS MIPE library collection: Karpas620_DSMZ cell viability assay (AID 1918959); further: nearly all actives have a fitted effect of over 30% in size; further: potency means the concentration at half of the fitted maximal effect;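 on viability (% of DMSO): 100% = DMSO-only wells and 0% = cell-free media-only wells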
Procedure, shortened: (§3)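 Relative luminescence from CellTiter-Glo served as the viability signal, referenced to DMSO-treated (100%) and cell-free medium (0%) controls. Treatment lasted 48 hours at 37C with 500 cells per well.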

[12] = Quantitative High-Throughput drug screen in 47 multiple myeloma cell lines against the NCATS MIPE library collection: KMM1_JCRB cell viability assay (AID 1918960); further: nearly all actives have a fitted effect of over 30% in size; further: potency means the concentration at half of the fitted maximal effect
Procedure, shortened: as §2

[13] = Quantitative High-Throughput drug screen in 47 multiple myeloma cell lines against the NCATS MIPE library collection: Karpas417_ECACC cell viability assay (AID 1918961); conditions: Karpas417 myeloma viability, CellTiter-Glo ATP luminescence, 48 h; viability (% of DMSO): at 45.8 µM (top of the series); further: potency means the concentration at half of the fitted maximal effect;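 on viability (% of DMSO): 100% = DMSO only wells and 0% = media only wells without cells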
Procedure, shortened: as §3

[14] = Quantitative High-Throughput drug screen in 47 multiple myeloma cell lines against the NCATS MIPE library collection: KHM11_PLB cell viability assay (AID 1918962); further: nearly all actives have a fitted effect of over 35% in size; further: potency means the concentration at half of the fitted maximal effect
Procedure, shortened: as §3

[15] = Quantitative High-Throughput drug screen in 47 multiple myeloma cell lines against the NCATS MIPE library collection: KMS27_JCRB cell viability assay (AID 1918970); conditions: KMS27 myeloma cells, CellTiter-Glo ATP viability, 48 h; viability (% of DMSO): at 45.8 µM (top of the series); further: nearly all actives have a fitted effect of over 30% in size; further: potency means the concentration at half of the fitted maximal effect;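 on viability (% of DMSO): 100% = DMSO-only wells and 0% = media-only wells without cells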
Procedure, shortened: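 ATP-based viability (CellTiter-Glo luminescence) is measured in cells treated 48 h with approved and investigational drugs at 37 °C. Controls are DMSO-only wells for full viability and media-only wells for none.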

[16] = Quantitative High-Throughput drug screen in 47 multiple myeloma cell lines against the NCATS MIPE library collection: Delta47_JCRB cell viability assay (AID 1918925; further: nearly all actives have a fitted effect of over 45% in size; further: potency means the concentration at half of the fitted maximal effect)
Procedure, shortened: as §1

[17] = Quantitative High-Throughput drug screen in 47 multiple myeloma cell lines against the NCATS MIPE library collection: JIM3_ECACC cell viability assay (AID 1918963; further: nearly all actives have a fitted effect of over 35% in size; further: potency means the concentration at half of the fitted maximal effect)
Procedure, shortened: as §3

[18] = Quantitative High-Throughput drug screen in 47 multiple myeloma cell lines against the NCATS MIPE library collection: INA6_PLB cell viability assay (AID 1918965; further: nearly all actives have a fitted effect of over 55% in size; further: potency means the concentration at half of the fitted maximal effect)
Procedure, shortened: as §3

[19] = Quantitative High-Throughput drug screen in 47 multiple myeloma cell lines against the NCATS MIPE library collection: Karpas25_ECACC cell viability assay (AID 1918968; further: nearly all actives have a fitted effect of over 35% in size; further: potency means the concentration at half of the fitted maximal effect)
Procedure, shortened: as §1

[20] = Quantitative High-Throughput drug screen in 47 multiple myeloma cell lines against the NCATS MIPE library collection: FR4_PLB cell viability assay (AID 1918924; further: nearly all actives have a fitted effect of over 35% in size; further: potency means the concentration at half of the fitted maximal effect)
Procedure, shortened: as §3

Cc1nc2c([nH]1)CCN(C(=O)c1ccc(NC(=O)c3ccccc3-c3ccccc3)cc1)c1ccccc1-2
inactive: Potency [1] | Potency [2] | outcome [3] | Potency [5] | Potency [6] | Potency [7] | Potency [8]
active: Potency [4] 18.7 µM

COC(=O)N1CCN(Cc2cccc(NC(=O)Nc3ccc(C)nc3)c2F)CC1
inactive: Potency [1] | Potency [2] | outcome [3] | Potency [9] | Potency [10] | Potency [5] | Potency [11] | Potency [12] | Potency [14] | Potency [6] | Potency [15]
active: Potency [13] 0.0047 µM

Cc1cccc2c1CC[C@H](CN1CCC(c3c(Cl)cccc3Cl)CC1)C[C@@H]2O
active: Potency [16] 16.6 µM | Potency [9] 18.7 µM | Potency [11] 11.8 µM | Potency [14] 20.9 µM | Potency [17] 14.8 µM | Potency [18] 18.7 µM | Potency [19] 18.7 µM
inactive: Potency [1] | Potency [2] | outcome [3]

CN(C)CCCNC(=O)c1ccc(-c2cc(O)c3ncccc3c2)cc1
inactive: Potency [2]
active: Potency [20] 20.9 µM | Potency [11] 20.9 µM | Potency [12] 20.9 µM | Potency [17] 23.5 µM | Potency [18] 20.9 µM | Potency [7] 20.9 µM | Potency [19] 18.7 µM

O=S(=O)(O)c1ccc2cc(N=Nc3cc(S(=O)(=O)O)c4cccnc4c3O)ccc2c1
inactive: outcome [3] | Potency [4] | Potency [5] | Potency [11] | Potency [12] | Potency [19] | Potency [15]
active: Potency [1] 0.15 µM | Potency [10] 2.35 µM

CC1=C[C@@H]2[C@@H]([C@@H](O)C[C@@]3(C)[C@H]2C[C@@H](C)[C@]3(O)C(=O)CO)[C@@]2(C)Cc3cnn(-c4ccccc4)c3C=C12
inactive: Potency [1] | Potency [2] | Potency [15]
active: Potency [4] 5.26 µM | Potency [5] 0.0059 µM | Potency [12] 0.0105 µM | Potency [17] 26.4 µM | Potency [7] 23.5 µM | Potency [19] 0.0083 µM

COc1cc(Nc2nc3ccccc3nc2NS(=O)(=O)c2ccc(NC(=O)c3ccc(C)c(OC)c3)cc2)cc(OC)c1
active: Potency [17] 13.2 µM | Potency [18] 16.6 µM
inactive: Potency [2] | outcome [3]

CC(C)(C)c1nc(-c2cccc(NS(=O)(=O)c3c(F)cccc3F)c2F)c(-c2ccnc(N)n2)s1
inactive: Potency [1] | Potency [2]
active: Potency [9] 20.9 µM | Potency [4] 3.72 µM | Potency [5] 18.7 µM | Potency [11] 20.9 µM | Potency [12] 3.32 µM | Potency [13] 5.9 µM | Potency [18] 0.264 µM | Potency [7] 3.32 µM | Potency [8] 8.33 µM | Potency [19] 5.26 µM | Potency [15] 16.6 µM

CN(C)CCOc1cc(-c2cn[nH]c2)ccc1NC(=O)C1COc2ccccc2O1 (configuration not stated)
inactive: Potency [1] | Potency [2] | Potency [5] | Potency [11] | Potency [14] | Potency [8]
active: viability (% of DMSO) [13] 64.1% | Potency [17] 18.7 µM | Potency [18] 13.2 µM

CCCCCOC(=O)Nc1nc(=O)n([C@@H]2O[C@H](C)[C@@H](O)C2O)cc1F (some centres not stated)
active: Potency [19] 18.7 µM
inactive: Potency [20] | Potency [16] | Potency [9] | Potency [4] | Potency [10] | Potency [5] | Potency [11] | Potency [12] | Potency [17] | Potency [6] | Potency [7] | Potency [8] | Potency [15]

Cc1cccc(-c2[nH]c(C(C)(C)C)nc2-c2ccc3c(c2)OCO3)n1
active: Potency [20] 29.6 µM | Potency [16] 1.32 µM | Potency [9] 11.8 µM | Potency [10] 16.6 µM | Potency [5] 5.26 µM | Potency [12] 3.72 µM | Potency [13] 1.66 µM | Potency [14] 1.18 µM | Potency [17] 0.833 µM | Potency [6] 6.62 µM | Potency [18] 2.64 µM | Potency [7] 14.8 µM | Potency [8] 1.32 µM | Potency [19] 0.526 µM | Potency [15] 1.32 µM
inactive: Potency [4]

CCOC(=O)[C@H](CCc1ccccc1)N[C@@H](C)C(=O)N1CCCC1C(=O)O (some centres not stated)
inactive: Potency [20] | Potency [16] | Potency [9] | Potency [4] | Potency [10] | Potency [5] | Potency [11] | Potency [12] | Potency [14] | Potency [8] | Potency [19]

CS(=O)(=O)c1ccc(C2=C(c3ccccc3)C(=O)OC2)cc1
inactive: Potency [1] | outcome [3] | Potency [9] | Potency [4] | Potency [10] | Potency [11] | Potency [12] | Potency [13] | Potency [17] | Potency [18] | Potency [8] | Potency [19] | Potency [15]

CCN1CCC(n2cc(CNc3cc(Cl)c4ncc(C#N)c(Nc5ccc(F)c(Cl)c5)c4c3)nn2)CC1
inactive: Potency [1] | Potency [2] | Potency [12]
active: Potency [16] 14.8 µM | Potency [4] 6.62 µM | Potency [5] 5.9 µM | Potency [11] 5.9 µM | Potency [17] 14.8 µM | Potency [18] 20.9 µM | Potency [7] 20.9 µM | Potency [19] 18.7 µM
